CBFb-RUNX1 inh = CBF-beta/RUNX1 interaction disruption. Q01196+Q13951. AlphaScreen CBFb-His/RUNX1-biotin binding, biochemical. Potency, µM (highest dose often 59.8 µM), without a hit: at the highest dose activity, negative = inhibition, actives largely listed as inhibitors. 230,000 tested, under 10 active; also: % of control where 0% means no effect
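CBF-beta (His) and RUNX1 (biotin), 30 nM each; 20 min preassociation; + compound, 15 min; + beads 50 ng each (Ni, streptavidin), 90 min; RT; AlphaScreen read.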
HttQ103 aggreg = reduces HttQ103-GFP aggregates in PC12 cells. PC12 HttQ103-GFP aggregates, Acumen cytometry, 40 h. Potency, µM (doses to about 46.1 µM), without a hit: at the highest dose activity change, negative = inhibition, usual class: inhibitors. 1.1% of 220,000 active. AID 1688; also: potency is read from the fitted curve at half-maximal effect; % is scaled to controls: 0 for no effect and ±100 for the full control effect; nearly all actives have a fitted effect of over 60% in size
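Inducible Q103 Huntingtin exon 1–GFP PC12 line, 1500 cells/well in phenol red free DMEM with 5% equine and 5% calf serum. Tebufenozide 100 nM induced expression; compounds titrated; aggregates quantified by cytometry.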
HTT ATP protect = cytoprotection in Huntington HTT-Q103 PC12 cell model; PC12 HTT-Q103 induced, cytoprotection, ATP luminescence, 40 h; Potency, µM (doses to about 56.4 µM), for the others: cytoprotection (ATP increase), hits mostly activators; 0.14% of 230,000 active; AID 1471; also: potency is read from the fitted curve at half-maximal effect; % of control where 0% means no effect; nearly all actives have a fitted effect of over 45% in size
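PC12 cells with ecdysone-inducible HTT exon 1 Q103-GFP, induced with 100 nM tebufenozide and co-treated with library compounds in a dose series (1536-well, 1500 cells/well). Cytoprotection read as ATP content by ATPlite luminescence.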
HPGD block = HPGD (human) dehydrogenase inhibition; P15428; purified HPGD, NADH fluorescence kinetic, PGE2 substrate; Potency, µM, without a hit: at the top dose activity change, negative = inhibition, most hits filed as inhibitors; 4.3% of 150,000 active; AID 894; active = well fitted inhibition curve with a large enough effect, not every such curve was filed as active; inconclusive = small, poorly fitted or top-dose-only effect, or another doubt; inactive = no such curve, though single readings can be large or run the other way; also: potency is read from the fitted curve at half-maximal effect; % is scaled to controls: 0 for no effect and ±100 for the full control effect
Target sequence (P15428 whole entry, looked up): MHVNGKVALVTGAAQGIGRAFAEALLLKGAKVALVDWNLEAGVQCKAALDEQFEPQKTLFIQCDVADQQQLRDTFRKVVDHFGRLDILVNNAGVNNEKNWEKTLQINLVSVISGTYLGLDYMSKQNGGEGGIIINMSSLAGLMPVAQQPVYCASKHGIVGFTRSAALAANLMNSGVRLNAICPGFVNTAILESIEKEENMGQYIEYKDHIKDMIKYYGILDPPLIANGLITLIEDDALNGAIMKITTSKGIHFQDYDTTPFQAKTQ
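NADH formation kinetics: reaction with 30 uM PGE2 and 1 mM NAD+ (final), 20 nM enzyme, Tris-HCl pH 8 with Tween 20, after 15 min compound preincubation at room temperature. Fluorescence change, last versus first of five reads.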
ALDH1A1 block = inhibitors of human aldehyde dehydrogenase 1A1. P00352. AID 1030. Potency, µM (series often up to 75.3 µM), for the others: at the top dose activity, negative = inhibition, most hits filed as inhibitors. Purified ALDH1A1, NADH fluorescence, propionaldehyde substrate. 7.3% of 220,000 active; active = well fitted inhibition curve with a large enough effect, not every such curve was filed as active; inconclusive = small, poorly fitted or top-dose-only effect, or another doubt; inactive = no such curve, though single readings can be large or run the other way;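 also: potency is read from the fitted curve at half-maximal effect; plate controls were no enzyme wells and a reference inhibitor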
Target sequence (P00352 whole entry, looked up): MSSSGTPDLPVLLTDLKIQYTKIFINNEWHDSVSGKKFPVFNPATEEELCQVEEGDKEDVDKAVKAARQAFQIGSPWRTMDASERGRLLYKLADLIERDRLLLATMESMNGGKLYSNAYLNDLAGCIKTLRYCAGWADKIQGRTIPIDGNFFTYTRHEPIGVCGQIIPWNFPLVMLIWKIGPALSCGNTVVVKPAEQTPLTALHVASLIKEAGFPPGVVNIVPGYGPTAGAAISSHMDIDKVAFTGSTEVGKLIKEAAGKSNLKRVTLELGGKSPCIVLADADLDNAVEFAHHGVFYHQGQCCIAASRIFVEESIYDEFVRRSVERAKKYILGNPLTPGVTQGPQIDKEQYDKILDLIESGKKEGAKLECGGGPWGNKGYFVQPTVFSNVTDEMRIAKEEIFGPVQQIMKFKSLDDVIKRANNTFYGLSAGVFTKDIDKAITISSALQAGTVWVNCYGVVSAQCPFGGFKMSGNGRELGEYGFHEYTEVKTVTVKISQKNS
JMJD2E inh = inhibitors of human JMJD2E histone demethylase; Potency, µM (doses to about 57.1 µM), without a hit: at the top dose activity change, negative = inhibition, actives largely listed as inhibitors; 1.6% of 230,000 active; JMJD2E catalytic domain, FDH-coupled NADH fluorescence (FDH is formaldehyde dehydrogenase);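 also: potency is read from the fitted curve at half-maximal effect; 0% = wells with enzyme and -100% = buffer wells without enzyme; nearly all actives have a fitted effect of over 50% in size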
Starred values were filed as active, the others as inactive; ? = inconclusive; . = no result given; ! = not active in a repeat; [ ] = another dose, or the depositor's remark. An excerpt weighted towards active compounds, which were near 9.8% of everything screened. Unless noted, calls follow the shape of the dose curve; as a rule, active = well fitted curve in the direction sought with a large enough effect; inconclusive = small, poorly fitted or top-dose-only effect, or another doubt; inactive = no such curve, though single readings can be large; an effect the other way counts as inactive or inconclusive.

SMILES	CBFb-RUNX1 inh	HttQ103 aggreg	HTT ATP protect	HPGD block	ALDH1A1 block	JMJD2E inh
O=C(NC(=S)Nc1ccccc1N1CCOCC1)c1sc2ccccc2c1Cl	7%	6%	13%[10 µM]	-15%	?	-4%
CCOC(=O)C1C(c2cc(OC)c(OC)c(OC)c2)NC(=S)NC1(O)C(F)(F)F (stereo unspecified)	10%	-11%	0%	32µM*	?	1%
Cc1ccc(C(=O)Oc2coc(CSc3nnc(NC(=O)C4CC4)s3)cc2=O)cc1C	1%	-18%	17%[10 µM]	-12%	?	4%
CCc1c(O)c(-c2ccccc2)c(=O)n(-c2ccccn2)c1-c1ccccc1	5%	8%[9.22 µM]	5%[10 µM]	.	.	-6%
CCOc1ccc(OCc2ccc(C(=O)N(CC)CC)cc2)cc1	14%	-29%	.	.	?	-2%
C/C(=N\NC(=O)CSc1nc2ccccc2s1)c1cccnc1	-3%	8%[9.22 µM]	13%[10 µM]	.	.	5%
Oc1ccc(Br)cc1-c1cc(-c2ccc(Cl)cc2)n[nH]1	-2%	?	-38%	?	8%	-1%
COc1ccc(NS(=O)(=O)c2ccc(O)c(C(=O)OCC(=O)Nc3ccc4c(c3)OCCO4)c2)cc1	-20%	-1%	30%[10 µM]	?	22µM*	-7%
C=C(C(=O)c1ccccc1)C(C)CC(=O)c1ccccc1 (stereo unspecified)	3%	18%	10%[1.9 µM]	28µM*	?	1%
COc1cc2c(cc1OC)C(C(=O)Nc1cc(OC)c(OC)c(OC)c1)C(c1cccnc1)N(C)C2=O (stereo unspecified)	1%	2%	-6%	.	-1%	1%
CSc1nc(C)c(Oc2ccccc2)c(=O)n1C	6%	-2%	-3%[10 µM]	13µM*	13%	4%
CCc1nnc(NC(=O)Cn2nnc(-c3ccccc3F)n2)s1	6%	-2%	-1%	-2%	17%	3%
CC1=C(C(=O)OC(C)C)C(/C=C/c2ccccc2)NC(=O)N1 (stereo unspecified)	3%	-15%	-3%	-3%	-1%	3%
CCOc1ccc(N2C(=O)CN(CC(=O)OC)C2=S)cc1	2%	7%[9.22 µM]	21%[10 µM]	.	16%	-7%
COc1ccc(CCNc2nnc(Sc3nnnn3-c3ccccc3)s2)cc1OC	3%	?	-82%[10 µM]	-7%	18µM*	-2%
O=C(c1ccco1)N(CCC(c1ccccc1)c1ccco1)Cc1ccco1 (stereo unspecified)	?	28%	-11%	20µM*	3.5µM*	?
CCc1ccc(N(C(=O)c2csnn2)C(C(=O)NC(C)(C)C)c2cccnc2)cc1 (stereo unspecified)	4%	16%[9.22 µM]	37%[10 µM]	.	13µM*	11%
O=C(NC(=S)NC(c1ccccc1)c1ccncc1)c1ccccc1 (stereo unspecified)	-2%	-5%	-2%[0.074 µM]	-12%	?	5%
O=C(c1cccc(Br)c1)N1CCCC1	5%	0%	10%[10 µM]	18µM*	9%	3%
Fc1ccc(N2CN(Cc3cccnc3)CNC2=S)cc1	9%	-14%[9.22 µM]	-6%[10 µM]	.	4%	-3%
COC(=O)c1ccc(NC(=O)CN2C(=O)CNC2=O)cc1	2%	19%	30%	-19%	18µM*	-4%
Cn1c(-c2ccc(-c3ccccc3)cc2)c[nH]c1=S	-22%	-1%	-15%	.	2%	-3%
Cc1ccc(C(NC(=O)N2CCOCC2)=C(Cl)Cl)cc1F	1%	15%	-2%[4.97 µM]	-15%	0.11µM*	7%
COc1ccc(CCN(Cc2ccccn2)C(=S)Nc2ccccc2C)cc1OC	-10%	0%	-6%	.	20µM*	-6%
CC1CN(C(=O)C(C)Sc2nc3ccccc3s2)CC(C)O1 (stereo unspecified)	15%	6%	-1%	28µM*	?	4%
SMILES	CBFb-RUNX1 inh	HttQ103 aggreg	HTT ATP protect	HPGD block	ALDH1A1 block	JMJD2E inh
c1cncc(-c2noc(CC3CCCCC3)n2)c1	11%	2%	-11%	-2%	0%	4%
CCN1C(=O)[C@H]2[C@H]3[C@H](O)[C@H](O)C/C(=N/OCC(C)C)[C@H]3CC[C@@H]2C1=O	6%[13.1 µM]	.	-33%[10 µM]	.	0%[13.5 µM]	.
O=C(c1scc2c1CCCC2)N1CCCCC1	5%	19%	8%	8.9µM*	-8%	3%
Cc1cccc(CSc2nc3c(c(=O)[nH]2)CCCC3)c1	1%	-3%	.	7.9µM*	11%	6%
COc1ccc(-c2nc3c4ccccc4ccn3c2CN2CCOCC2)cc1OC	-5%	-5%[9.22 µM]	-10%[10 µM]	.	.	?
CCCCc1nc2c(c3c1C[C@H](C)OC3)CN(C(=O)c1cc(I)ccc1F)CC2	6%[13.1 µM]	.	-13%[10 µM]	0%	-9%[13.5 µM]	4%[11.4 µM]
O=[N+]([O-])c1ccc(/C=N/NC(=S)Nc2ccccc2F)o1	-3%	12%	7%[1.9 µM]	-12%	?	5%
c1ccc(-c2nn3c(Cn4nnc5ccccc54)nnc3s2)cc1	2%	4%	0%[10 µM]	10µM*	3.2µM*	-6%
O=C(COc1ccc2ccccc2c1Br)NC(=S)Nc1cccc(CO)c1	-2%	9%	.	-4%	2%	0%
COCCn1c(SCC(=O)N2CCc3ccccc32)nc2c(c1=O)SC(C)C2 (stereo unspecified)	-3%	13%[9.22 µM]	10%[10 µM]	.	.	-1%
Cc1ccc(C)c(/C(O)=C2/C(=O)C(=O)N(CCN3CCOCC3)C2c2ccco2)c1 (stereo unspecified)	2%	-6%	9%[10 µM]	?	10µM*	?
Cc1cc(S(=O)(=O)Nc2c(C)nc3nc[nH]n3c2=O)ccc1F	6%	-12%[9.22 µM]	-10%[10 µM]	.	0%	-18%
CC(C)[C@H](N)C(=O)OCC(CO)OCn1cnc2c(=O)[nH]c(N)nc21 (stereo partly specified)	.	3%	0%	.	.	.
COc1ccc(C2CC(=O)N(CCCN(C)CCc3ccc(OC)c(OC)c3)C2)cc1 (stereo unspecified)	-9%	?	-34%	.	14µM*	?
COc1ccc(C(=O)C(OC(=O)CNC(=O)c2ccco2)c2ccccc2)cc1 (stereo unspecified)	0%	-9%	0%	-9%	20µM*	11%
CCn1c(SCC(=O)Nc2ccc(C(=O)OC)cc2)nc2cccnc21	-7%	10%	-11%[10 µM]	3.5µM*	1%	-1%
COCC(=O)N(Cc1cc2ccc(C)cc2[nH]c1=O)c1ccc(OC)cc1	-2%	-12%	3%	-8%	-11%	?
CN1C(c2ccc(F)cc2)=CS/C1=C(/C#N)c1nnc(N2CCOCC2)n1-c1ccccc1	0%	6%	32%[10 µM]	-3%	0.79µM*	4%
COc1cccc(-n2nnc3c(=O)n(CC(=O)N4CCC(Cc5ccccc5)CC4)cnc32)c1	4%	-14%	-12%	-25%	2µM*	5%
Cc1cc(N2CCN(c3nnnn3-c3ccccc3)CC2)n2ncnc2n1	0%	-13%	5%	-6%	22µM*	3%
O=[N+]([O-])c1cccc(/C=N\Nc2ccc3ccccc3n2)c1O	.	.	-11%[10 µM]	-11%	1.6µM*	.
C=CCN1C(=O)CSc2ccc(C(=O)NCc3cccs3)cc21	0%	-15%	3%[10 µM]	.	8.9µM*	-7%

Screening results from PubChem BioAssay.
